In the supplement of paper PMC6555819:

system: THRa:RXRa (NR concentration 90 nM, RXRa partner concentration 90 nM); experiment: PBM binding z-score (relative to random genomic background probes); higher = stronger binding; sequences stand for … in GC…GCGATTGACAGCGTAGAATGAAGG
Summary of the method: (§1)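 Random background probes are the reference for binding z-scores. These scores derive from regression-normalized fluorescence on custom Agilent 4×180K protein-binding microarrays incubated 1 h with ligand-free nuclear receptor dimers. Binding was detected with antibodies against each partner (one per run).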

Sequence | PBM binding z-score
CTCGAAAGGTCGTGCTCAGGTGAGTATCCCAAAC | 4.05
CCTATTAGTTGACCATAAGCGCAACCGAAGCTCG | 0.364
TCGATTAGTTGATTAGGGCAACCGAAACAGCGGA | 0.565
TCTTGTAGATCAAGCAAGTTAAGAAAGCCTGAGT | 0.341
TCGAGTAGGTTAGTCAGGGCATTCAGCCAACATA | 1.1
CGTCCAAGGTCAATGCTAAGTCAGTGAAAGCATT | 3.72
ATCTCTAGGTAAGACTCAGTTCATTGAAGAACGC | 1.58
CTACCAAGGTGAACAAGGTCGTTGACTACTATTC | 3.49
ATCTCTAGGTAAACTTCAGTGAAAGATCGATAGA | 0.667
ACTAGTTGGTCTGCTGAGGTCACACACAATTCGG | 4.32
AATACAGGGACACTAGGCCAGAGTAGGTACGAAT | 0.812
CCTCGGAGGACAGAATGTCAGAGCTGTCCGCTTT | -0.251
CAAATTAGGTCACAGAGGTCAAAGTCCGTGCGTA | 4.73
CTCGAAAGGTCGGTTGAGCTGAGTATACGGATAA | 0.825
TCTATTAGCTGAAGGGCAACCGACGAGTCCGTTT | -0.0875
TCGAGTAGGTTACTCGGGGCATTCAGCCAACATA | 1.76
CCTGCTCGGTCATGGTCAGCTAATCTACAGTATG | 0.067
AGTCAAAGTTCAGGCCGAGGTAACGTAAAGCACG | 3.78
GATACAGCGTCAGCTAGAGGCCAGAGTATGGAAA | -0.787
ATATGTAGGTTACATCCGGGTCATTCCGGCTATG | 3.61

Sequence | PBM binding z-score
TCATATAGGTAACGGTGAAAGTCGAACGATATGA | -0.0623
CCTACTCGGCCATCAGGTCATTGATATCAACGTT | 3.16
AGAACGAGGGCAATGAGTTGGTAGCACGGGTGGC | 0.555
TCATATAGGAAAAAGGTGAAAGTCGGTGTGGTAA | 1.11
GCCGCTAGGTCAGGTTGGTCAGCTAACGGGTACG | 1.81
CAAACTAGGTCACAGAGCTCAAAGTCCGTGCGTA | 3.25
TTTATTAGTTGAAGGGCAACCGACGAGTCCGTTT | 0.408
CCTACTGGTCCATTCAGAGGTCATTGATCATATG | 2.91
TCATATAGGTAAAGAGGTGAAAGTCCGTAAGTTA | 1.8
ATCTCTAGGTAAAGTTCAGTGCAAGATCGATAGA | 1.5
TTACCAAGGTGAAGGGCGTTGATCCCTCTGTAGA | 1.49
CTCGAAAGGTCGGTTGAGGTGAGTATCCGGATAA | 5.01
GGAACGAGGGCATTCGAGTAGATAGCATGGCGAT | 1.41
ACTTACCGGTCAACGAGGTTATAGCACGCGTATA | 2.69
ACTAGTTGGTCAGATGAGGTCACACACAATTCGG | 4.8
AAAGACAGGTGAGTGAAGGTAACTCAGCTGGACG | 1.86
AGTCAAAGTTCATCTAGGTGACGTAAGATATGCT | 3.16
CCTGCTAGGTCATGGTCAGCTAATCTACAGTATG | 3.06
ATATGTAGGTTATTGGGTCATTCAGTTTGCGCAT | 2.85
TCTTGTAGATCAACAGGAGCTTAAGAAAGATCGA | -0.552

system: THRa homodimer (NR concentration 90 nM); experiment: as above
Summary of the method: as §1

Sequence | PBM binding z-score
CTCGAAAGGTCGTGCTCAGGTGAGTATCCCAAAC | 1.22
CCTATTAGTTGACCATAAGCGCAACCGAAGCTCG | 0.809
TCGATTAGTTGATTAGGGCAACCGAAACAGCGGA | 0.154
TCTTGTAGATCAAGCAAGTTAAGAAAGCCTGAGT | -0.759
TCGAGTAGGTTAGTCAGGGCATTCAGCCAACATA | 0.314
CGTCCAAGGTCAATGCTAAGTCAGTGAAAGCATT | 1.98
ATCTCTAGGTAAGACTCAGTTCATTGAAGAACGC | 0.923
CTACCAAGGTGAACAAGGTCGTTGACTACTATTC | 2
ATCTCTAGGTAAACTTCAGTGAAAGATCGATAGA | 0.466
ACTAGTTGGTCTGCTGAGGTCACACACAATTCGG | 5.25
AATACAGGGACACTAGGCCAGAGTAGGTACGAAT | 0.241
CCTCGGAGGACAGAATGTCAGAGCTGTCCGCTTT | -0.615
CAAATTAGGTCACAGAGGTCAAAGTCCGTGCGTA | 3.68
CTCGAAAGGTCGGTTGAGCTGAGTATACGGATAA | -0.574
TCTATTAGCTGAAGGGCAACCGACGAGTCCGTTT | -0.551
TCGAGTAGGTTACTCGGGGCATTCAGCCAACATA | -0.17
CCTGCTCGGTCATGGTCAGCTAATCTACAGTATG | -0.311
AGTCAAAGTTCAGGCCGAGGTAACGTAAAGCACG | 1.3
GATACAGCGTCAGCTAGAGGCCAGAGTATGGAAA | -0.942
ATATGTAGGTTACATCCGGGTCATTCCGGCTATG | 2.3

Sequence | PBM binding z-score
TCATATAGGTAACGGTGAAAGTCGAACGATATGA | -0.6
CCTACTCGGCCATCAGGTCATTGATATCAACGTT | 3.66
AGAACGAGGGCAATGAGTTGGTAGCACGGGTGGC | -0.125
TCATATAGGAAAAAGGTGAAAGTCGGTGTGGTAA | 0.221
GCCGCTAGGTCAGGTTGGTCAGCTAACGGGTACG | 0.524
CAAACTAGGTCACAGAGCTCAAAGTCCGTGCGTA | 1.11
TTTATTAGTTGAAGGGCAACCGACGAGTCCGTTT | 0.198
CCTACTGGTCCATTCAGAGGTCATTGATCATATG | 2.07
TCATATAGGTAAAGAGGTGAAAGTCCGTAAGTTA | 0.621
ATCTCTAGGTAAAGTTCAGTGCAAGATCGATAGA | 0.256
TTACCAAGGTGAAGGGCGTTGATCCCTCTGTAGA | 0.536
CTCGAAAGGTCGGTTGAGGTGAGTATCCGGATAA | 1.34
GGAACGAGGGCATTCGAGTAGATAGCATGGCGAT | -0.662
ACTTACCGGTCAACGAGGTTATAGCACGCGTATA | 1.21
ACTAGTTGGTCAGATGAGGTCACACACAATTCGG | 4.95
AAAGACAGGTGAGTGAAGGTAACTCAGCTGGACG | -0.204
AGTCAAAGTTCATCTAGGTGACGTAAGATATGCT | 0.193
CCTGCTAGGTCATGGTCAGCTAATCTACAGTATG | 1.39
ATATGTAGGTTATTGGGTCATTCAGTTTGCGCAT | 2.41
TCTTGTAGATCAACAGGAGCTTAAGAAAGATCGA | -1.65
